This is part of a sample that, as a whole, favours compounds with a hit. Of some 79,000 tested, about 15% had one in any assay. Activity calls are given as the source filed them. Cut-off read from the data, not from the text of the source: active = growth inhibition above about 70%; inactive = the rest. Where a SMILES comes first, the peptide text is derived from it. The star is where a group is joined. Boc = CC(C)(C)OC(=O)*; OBn = c1ccc(CO*)cc1; Bn = c1ccc(C*)cc1
Assay: NCI Yeast Anticancer Drug Screen. Data for the mec2-1 strain (AID 157)
Conditions: S. cerevisiae mec2-1 strain, at 50.0 µM, active compounds read high
Outline: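 Cells of the genetically defined mec2-1 yeast strain are incubated with test compound. Inhibition of growth is calculated against vehicle-treated controls.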
For `O=[N+]([O-])c1ccccc1N=Nc1c(O)[nH]c2c(Cl)cc(Cl)cc12`, the growth inhibition was -35.6% (inactive). In the case of `CC1=CCC2N=C(c3ccccc3)CC2(C)C1=O` (stereo not given), the growth inhibition is reported as 21.6% (inactive). In the case of `CCN(CC)CCOc1ccc(/C(C#N)=C/c2ccc(OCCN3CCCCC3)cc2)cc1`, the growth inhibition is reported as 20.9% (inactive). In the case of `O=C1c2cc([N+](=O)[O-])ccc2-c2c(Cl)cc(NC(=O)C(F)(F)F)cc21`, the growth inhibition is reported as -11.3% (inactive). For `COc1ccc(C2SCC(=O)N2c2nncs2)cc1F` (stereo not given), the growth inhibition was 1.55% (inactive). In the case of `CC(=O)OCC1OC(OC(C)=O)C(NS(=O)(=O)Cc2ccccc2)C(OC(C)=O)C1OC(C)=O` (stereo not given), the growth inhibition is reported as 17.4% (inactive). With `COc1ccc(/C=C2\C=Cc3ccccc32)cc1OC` the growth inhibition was -6% (inactive). With `Cc1ccc(N2C(=O)CS/C2=C(\C#N)c2nc3ccccc3[nH]2)cc1` the growth inhibition was -62% (inactive). With `CCN(CC)/C(C=[N+]=[N-])=N\C(N)=N\S(=O)(=O)c1ccc(OC)cc1` the growth inhibition was -13.9% (inactive). For `O=C1c2ccccc2C(=O)N1CNc1cccc(NCN2C(=O)c3ccccc3C2=O)c1`, the growth inhibition was -11.7% (inactive). With `CCN(CC)CC(O)c1cccc2cc(Cl)ccc12` (stereo not given) the growth inhibition was -8.85% (inactive). For `C=C1C(=O)OC2CCCC(O)C12` (stereo not given), the growth inhibition was 2.45% (inactive). In the case of `CCSC(SCC)C(SCC)C(OC(=O)c1ccccc1)C(OC(=O)c1ccccc1)C(COC(=O)c1ccccc1)OC(=O)c1ccccc1` (stereo not given), the growth inhibition is reported as -2.35% (inactive). In the case of `O=C(O)C(CO)Nc1ccccc1` (stereo not given), the growth inhibition is reported as 10.4% (inactive). For `N#CCCP(=O)(O)CO`, the growth inhibition was -13.3% (inactive). For `COc1ccc(O)c(C(=O)O)c1`, the growth inhibition was -12.3% (inactive). For `Cc1ccc2ccccc2c1CC(=O)NN`, the growth inhibition was -26.8% (inactive). In the case of `Cc1cc2ccccc2c(Br)c1C`, the growth inhibition is reported as 4.95% (inactive). In the case of `O=C(c1ccccc1)c1cccnc1`, the growth inhibition is reported as -18.3% (inactive). For `Cc1ccc(S(=O)(=O)CCN2CCOCC2)cc1`, the growth inhibition was -3.15% (inactive). With `COc1cc2nncc(SCc3ccc(Cl)cc3Cl)c2cc1OC` the growth inhibition was 2.9% (inactive). For `COCC(C)OC(=O)c1ccccc1Cl` (stereo not given), the growth inhibition was 10.3% (inactive). In the case of `CCOC(=O)C(Cc1ccc(O)cc1)NC(=O)C(CSC(c1ccccc1)(c1ccccc1)c1ccccc1)NC(c1ccccc1)(c1ccccc1)c1ccccc1` (stereo not given), the growth inhibition is reported as 0.8% (inactive). In the case of `CSc1cc(C)c(C#N)c(SC)n1`, the growth inhibition is reported as -32.1% (inactive). For `CC(O)COc1ccc(C(C)(C)C)cc1` (stereo not given), the growth inhibition was -4.2% (inactive). In the case of `CS(=O)(=O)c1ccc(/C=C2/C=Cc3ccccc32)cc1`, the growth inhibition is reported as 13.2% (inactive). In the case of `CC(O)CNC(C)(C)CN` (stereo not given), the growth inhibition is reported as -15.5% (inactive). With `CC(SC(C)C(=O)N/N=C/C=C\c1ccccc1)C(=O)N/N=C\C=C\c1ccccc1` (stereo not given) the growth inhibition was 5% (inactive). For `NC(=O)c1c[n+]([O-])ccc1[N+](=O)[O-]`, the growth inhibition was 5.3% (inactive). In the case of `COc1ccc(/C=C2\SC(c3ccc(OC)cc3)N(NC(=O)Cc3ccccc3)C2=O)cc1` (stereo not given), the growth inhibition is reported as -34.8% (inactive). In the case of `S=c1[nH]nc(-c2ccccc2)n1/N=C\c1ccc(-c2ccc(Cl)cc2)o1`, the growth inhibition is reported as -21.5% (inactive). In the case of `CN(CCC(=O)c1ccc2ccccc2c1)Cc1ccccc1`, the growth inhibition is reported as 3% (inactive). For `COc1ccccc1C(=O)O`, the growth inhibition was -16.8% (inactive). In the case of `CC(C)CC(NC(=O)C(CCC(=O)OCc1ccccc1)NC(=O)OC(C)(C)C)C(=O)NC(COCc1ccccc1)C(=O)NC(Cc1ccccc1)C(=O)O` (stereo not given) (Boc-E(OBn)LS(Bn)F-OH; configuration not given here), the growth inhibition is reported as -4.8% (inactive). With `COC1=CC(=O)C(c2cc(O)c(OC)cc2O)=CC1=O` the growth inhibition was 4.45% (inactive). In the case of `COc1ccc(C2N3CCCCC3[C@@H]3c4[nH]c5ccccc5c4CCN23)c(OC)c1` (stereo not given in full), the growth inhibition is reported as -24.4% (inactive). In the case of `OC1CSCCSCCCSCCSC1`, the growth inhibition is reported as 22.4% (inactive). For `CN1C2CC(=O)CC1[C@@H]1OC(c3ccccc3)O[C@H]21` (stereo not given in full), the growth inhibition was -3.25% (inactive). In the case of `CCOC(=O)C1=C(C)OC(=O)CC1C` (stereo not given), the growth inhibition is reported as -15.8% (inactive). For `OCc1ccc2[n+](c1)CCC1c3ccccc3NC21` (stereo not given), the growth inhibition was -8.75% (inactive).

Assay: NCI Yeast Anticancer Drug Screen. Data for the sgs1 mgt1 strain (AID 161);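 note: 0% = growth of cultures given vehicle only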
Conditions: S. cerevisiae sgs1 mgt1 strain, at 50.0 µM, active compounds read high
Outline: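 Mutant yeast exposed to compound; growth scored against vehicle-only wells.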
In the case of `O=[N+]([O-])c1ccccc1N=Nc1c(O)[nH]c2c(Cl)cc(Cl)cc12`, the growth inhibition is reported as -31.9% (inactive). With `CC1=CCC2N=C(c3ccccc3)CC2(C)C1=O` (stereo not given) the growth inhibition was 24.3% (inactive). In the case of `CCN(CC)CCOc1ccc(/C(C#N)=C/c2ccc(OCCN3CCCCC3)cc2)cc1`, the growth inhibition is reported as 57.3% (inactive). With `O=C1c2cc([N+](=O)[O-])ccc2-c2c(Cl)cc(NC(=O)C(F)(F)F)cc21` the growth inhibition was 1.65% (inactive). With `COc1ccc(C2SCC(=O)N2c2nncs2)cc1F` (stereo not given) the growth inhibition was 20.9% (inactive). For `CC(=O)OCC1OC(OC(C)=O)C(NS(=O)(=O)Cc2ccccc2)C(OC(C)=O)C1OC(C)=O` (stereo not given), the growth inhibition was 13.7% (inactive). For `COc1ccc(/C=C2\C=Cc3ccccc32)cc1OC`, the growth inhibition was 0.7% (inactive). In the case of `Cc1ccc(N2C(=O)CS/C2=C(\C#N)c2nc3ccccc3[nH]2)cc1`, the growth inhibition is reported as -66.1% (inactive). With `CCN(CC)/C(C=[N+]=[N-])=N\C(N)=N\S(=O)(=O)c1ccc(OC)cc1` the growth inhibition was -13.8% (inactive). In the case of `O=C1c2ccccc2C(=O)N1CNc1cccc(NCN2C(=O)c3ccccc3C2=O)c1`, the growth inhibition is reported as -9.75% (inactive). With `CCN(CC)CC(O)c1cccc2cc(Cl)ccc12` (stereo not given) the growth inhibition was 28% (inactive). With `C=C1C(=O)OC2CCCC(O)C12` (stereo not given) the growth inhibition was -6.55% (inactive). For `CCSC(SCC)C(SCC)C(OC(=O)c1ccccc1)C(OC(=O)c1ccccc1)C(COC(=O)c1ccccc1)OC(=O)c1ccccc1` (stereo not given), the growth inhibition was -14.4% (inactive). In the case of `O=C(O)C(CO)Nc1ccccc1` (stereo not given), the growth inhibition is reported as 22.1% (inactive). In the case of `N#CCCP(=O)(O)CO`, the growth inhibition is reported as 1.1% (inactive). With `COc1ccc(O)c(C(=O)O)c1` the growth inhibition was -7.55% (inactive). With `Cc1ccc2ccccc2c1CC(=O)NN` the growth inhibition was -0.6% (inactive). For `Cc1cc2ccccc2c(Br)c1C`, the growth inhibition was 26% (inactive). With `O=C(c1ccccc1)c1cccnc1` the growth inhibition was -17.4% (inactive). In the case of `Cc1ccc(S(=O)(=O)CCN2CCOCC2)cc1`, the growth inhibition is reported as 5% (inactive). For `COc1cc2nncc(SCc3ccc(Cl)cc3Cl)c2cc1OC`, the growth inhibition was -1.65% (inactive). In the case of `COCC(C)OC(=O)c1ccccc1Cl` (stereo not given), the growth inhibition is reported as 5.95% (inactive). With `CCOC(=O)C(Cc1ccc(O)cc1)NC(=O)C(CSC(c1ccccc1)(c1ccccc1)c1ccccc1)NC(c1ccccc1)(c1ccccc1)c1ccccc1` (stereo not given) the growth inhibition was -14.8% (inactive). In the case of `CSc1cc(C)c(C#N)c(SC)n1`, the growth inhibition is reported as -12.9% (inactive). In the case of `CC(O)COc1ccc(C(C)(C)C)cc1` (stereo not given), the growth inhibition is reported as -2.45% (inactive). For `CS(=O)(=O)c1ccc(/C=C2/C=Cc3ccccc32)cc1`, the growth inhibition was 6.35% (inactive). For `CC(O)CNC(C)(C)CN` (stereo not given), the growth inhibition was -10.4% (inactive). With `CC(SC(C)C(=O)N/N=C/C=C\c1ccccc1)C(=O)N/N=C\C=C\c1ccccc1` (stereo not given) the growth inhibition was 1.05% (inactive). In the case of `NC(=O)c1c[n+]([O-])ccc1[N+](=O)[O-]`, the growth inhibition is reported as 34.8% (inactive). In the case of `COc1ccc(/C=C2\SC(c3ccc(OC)cc3)N(NC(=O)Cc3ccccc3)C2=O)cc1` (stereo not given), the growth inhibition is reported as -6.9% (inactive). For `S=c1[nH]nc(-c2ccccc2)n1/N=C\c1ccc(-c2ccc(Cl)cc2)o1`, the growth inhibition was -0.7% (inactive). With `CN(CCC(=O)c1ccc2ccccc2c1)Cc1ccccc1` the growth inhibition was 27.4% (inactive). In the case of `COc1ccccc1C(=O)O`, the growth inhibition is reported as -9.4% (inactive). In the case of `CC(C)CC(NC(=O)C(CCC(=O)OCc1ccccc1)NC(=O)OC(C)(C)C)C(=O)NC(COCc1ccccc1)C(=O)NC(Cc1ccccc1)C(=O)O` (stereo not given) (Boc-E(OBn)LS(Bn)F-OH; configuration not given here), the growth inhibition is reported as -8.05% (inactive). With `COC1=CC(=O)C(c2cc(O)c(OC)cc2O)=CC1=O` the growth inhibition was -3.65% (inactive). In the case of `COc1ccc(C2N3CCCCC3[C@@H]3c4[nH]c5ccccc5c4CCN23)c(OC)c1` (stereo not given in full), the growth inhibition is reported as -26.6% (inactive). In the case of `OC1CSCCSCCCSCCSC1`, the growth inhibition is reported as 44.5% (inactive). In the case of `CN1C2CC(=O)CC1[C@@H]1OC(c3ccccc3)O[C@H]21` (stereo not given in full), the growth inhibition is reported as -15.4% (inactive). For `CCOC(=O)C1=C(C)OC(=O)CC1C` (stereo not given), the growth inhibition was 3.75% (inactive). With `OCc1ccc2[n+](c1)CCC1c3ccccc3NC21` (stereo not given) the growth inhibition was -18.6% (inactive).

From PubChem BioAssay (NCI)
